# TEAD-YAP block = TEAD-YAP interaction inhibition, primary screen, TEAD-YAP interaction inhibitor project, luminescence, HEK-TIYL cells. TEAD-Gal4/YAP UAS-luciferase luminescence. inhibition, % at 9.12 µM. actives 1.4% (n = 640,000). AID 1259422, 2018; in the data active means inhibition above about 32%
# GPR151 activ = activators of human GPR151, primary screen, cell-based, PathHunter beta-arrestin, luminescence | G-protein coupled receptor 151 (Homo sapiens), Q8TDV0 | PathHunter beta-arrestin GPR151 cells | activation, % at 11.2 µM | actives 1% (n = 650,000) | AID 1508602, 2020; in the data active means activation above about 4.9%
# Target sequence (Q8TDV0 whole entry, looked up): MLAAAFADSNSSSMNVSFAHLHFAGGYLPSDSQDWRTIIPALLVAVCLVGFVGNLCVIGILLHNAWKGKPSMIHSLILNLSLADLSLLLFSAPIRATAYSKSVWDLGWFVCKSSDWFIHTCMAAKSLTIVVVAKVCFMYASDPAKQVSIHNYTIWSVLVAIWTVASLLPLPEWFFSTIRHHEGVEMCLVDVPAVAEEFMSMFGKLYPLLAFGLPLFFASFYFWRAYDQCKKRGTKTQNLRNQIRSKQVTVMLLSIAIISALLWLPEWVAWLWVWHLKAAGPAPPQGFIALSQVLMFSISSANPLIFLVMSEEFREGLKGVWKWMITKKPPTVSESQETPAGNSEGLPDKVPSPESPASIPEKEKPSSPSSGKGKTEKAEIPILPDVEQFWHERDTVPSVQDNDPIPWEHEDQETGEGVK
# FBW7 act = FBW7 E3 ligase activators, primary screen, biochemical, AlphaScreen, human. F-box/WD repeat-containing protein 7 (Homo sapiens), Q969H0. actives 0.13% (n = 650,000). AlphaScreen FBW7–phospho-cyclin E peptide binding, activator screen. AID 1259310, 2017. normalized activity (activation), % at 26.1 µM; in the data active means normalized activity above about 1.9%;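 further: purified mutant Fbw7 with reduced substrate affinity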
# MITF primary = MITF inhibitors, primary screen, biochemical, AlphaScreen, human; AlphaScreen MITF homodimerization, bead proximity signal; AID 1259374, 2018; actives 0.91% (n = 650,000); inhibition, % at 2.6 µM; Microphthalmia-associated transcription factor (Homo sapiens), O75030; in the data active means inhibition above about 50%
# GPR151 conf act = GPR151 activators, triplicate retest, confirmation, cell-based, PathHunter beta-arrestin, luminescence; AID 1508609, 2020; shares compounds with GPR151 activ; 6,700 tested, under 10 active; GPR151 PathHunter beta-arrestin cells, 90 min; % of EA-reagent control over plate median; activation, % at 11.2 µM;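 active means mean percent activation across replicates above the confirmation screen cutoff of 4.91%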
# GPR119 counter = GPR119 activators in beta-arrestin cells, counter-screen for GPR151 activator project, cell-based, PathHunter beta-arrestin, luminescence, triplicate. shares compounds with GPR151 activ. 90 min; 0 = compound-well median, 100 = enzyme-acceptor control. activation, % at 11.2 µM. actives 0.3% (n = 6,700);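 active means mean percent activation in the counterscreen above 29.09%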;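 further: counterscreen on off-target GPR119 to flag nonselective hits from the GPR151 activator screen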
# Numbers stand for hits; i = inactive; nt = no result given; ! = a repeat was not active. The list is not random: actives were taken first. Their share in the collection is about 3.4%.
SMILES,TEAD-YAP block,GPR151 activ,FBW7 act,MITF primary,GPR151 conf act,GPR119 counter
O=S(=O)(NCc1cccnc1)c1c(Cl)cccc1Cl,i,i,i,i,nt,nt
CN(C)/C=C1\N=C(c2ccccc2F)OC1=O,i,6.9,i,i,i,i
CCc1cccc(C)c1NC(=O)C(C)C,i,i,i,i,nt,nt
O=C(Nc1ccc(Br)cc1)c1ccc(N2C(=O)C3CCCCC3C2=O)cc1 (centres undefined),i,i,i,i,nt,nt
OC1CCN(Cc2cccc(Oc3ccccc3)c2)CC1,i,i,i,i,nt,nt
Cc1nc(SC2CCCCC2=O)c(C#N)c(-c2cccs2)c1C(=O)Nc1ccccc1 (centres undefined),i,5.1,i,i,i,i
CCC(C)NC(=O)c1c(C)nc2c(C)cccn12 (centres undefined),i,i,i,i,nt,nt
Cc1ccc(-n2ncc3c(SCC(=O)NC(C)(C)C)ncnc32)c(C)c1,i,7.2,i,i,i,i
COc1ccc2nccnc2c1[N+](=O)[O-],i,13,i,i,i,i
O=C(CNS(=O)(=O)c1ccc(Br)cc1)Nc1cccc(F)c1,i,i,i,i,nt,nt
Cc1cc2nccc(NC(=O)c3c(F)cccc3F)n2n1,i,i,i,i,nt,nt
Cc1ccc(-c2ccc3c(c2)CC(CNC(=O)CCc2ccco2)O3)nc1 (centres undefined),i,6.4,i,i,i,i
O=C(Cc1ccc(F)cc1)NCc1ccccc1,i,5.2,i,i,i,i
COC(=O)CN1C(=O)COc2cc(S(=O)(=O)N3CCCCCC3)ccc21,i,5.8,i,i,i,i
COc1cc(Cl)c(C)cc1NC(=O)COC(=O)C(CC(C)C)NC(N)=O (centres undefined),i,i,i,i,nt,nt
COC(=O)c1c(NC(=O)CSc2nnc(C)s2)sc(C(C)=O)c1C,i,7.4,i,i,i,i
CCc1cc(C(=O)Cc2ccc(OC)cc2)c(O)cc1O,i,i,i,i,nt,nt
COc1ccc(-c2csc(/C(C#N)=C/Nc3ccc(C(N)=O)cc3)n2)cc1OC,i,i,i,i,nt,nt
COc1ccccc1NC(=O)CSc1ncccc1C(=O)NCc1ccc(Cl)c(Cl)c1,i,i,i,i,nt,nt
CCC(Sc1nc2ccccc2c2nc(C)nn12)C(=O)NCc1ccco1 (centres undefined),i,8.7,i,i,i,i
CC(C(O)c1ccc(O)cc1)N1CCC(Cc2ccccc2)CC1 (centres undefined),i,10!,i,i,i,i
COc1ccc(CNC(=O)c2sc3cnccc3c2-n2cccc2)cc1,55,5.2,i,i,i,i
COc1cccc(OCCCOc2cccc3ccc(C)nc23)c1,i,5.4,i,i,i,i
CSc1ccc(CNC(C)(C)CO)cc1,i,i,i,i,nt,nt
O=c1c2c3c(sc2nc2c4ccccc4c4nnnn4n12)CCCC3,i,i,i,i,nt,nt
SMILES,TEAD-YAP block,GPR151 activ,FBW7 act,MITF primary,GPR151 conf act,GPR119 counter
COc1ccc(/C=C/C(=O)Nc2nc3c(s2)C(=O)CC(C)(C)C3)cc1,i,5.4,i,i,i,i
CC1(C2CCN(C(=O)C(=O)c3ccccc3)CC2)NC(=O)N(C2Cc3ccccc3C2)C1=O (centres undefined),i,5.2,i,i,i,i
COc1ccc(-c2csc(Nc3ccccc3)n2)cc1F,i,6.5,i,i,i,i
CCN(CCn1cccn1)c1nc2nonc2nc1NCc1ccccc1,i,6.5,i,i,i,i
CCSc1nnc2c(n1)OC(/C=C/c1ccco1)Nc1ccccc1-2 (centres undefined),i,i,i,i,nt,nt
CC(C)Oc1ccc(CNC(=O)Cn2c(=O)oc3ccccc32)cc1,i,5.3,i,i,i,i
N#CC1=C(N)Oc2cc(N)ccc2C1c1ccc(C(F)(F)F)cc1 (centres undefined),i,i,i,i,nt,nt
COc1ccc([N+](=O)[O-])cc1NC(=O)COC(=O)CC(c1ccccc1)c1ccccc1,i,5.2,i,i,i,i
COc1ccc(N(CCCN2C(=O)c3cccc4cccc(c34)C2=O)C(=O)c2ccc([N+](=O)[O-])cc2Cl)cc1,i,12,i,i,i,i
O=C(C1CC(Cc2ccccc2Cl)=NO1)N1CCc2ccccc2C1 (centres undefined),i,i,i,i,nt,nt
c1ccc2c(c1)OC[C@H](c1nc3ccc(-c4ccncc4)cc3[nH]1)O2,i,i,i,i,nt,nt
O=S1(=O)CCC(NS(=O)(=O)c2ccc(S(=O)(=O)NC3CC3)cc2)C1 (centres undefined),i,5.2,i,i,i,i
Cc1ccc2nc(NC(=O)c3ccc([N+](=O)[O-])cc3)sc2c1,i,i,i,i,nt,nt
COC(=O)c1ccc(/C=C2/C(=O)NN(c3ccc(C)c(C)c3)C2=O)cc1,i,5.2,i,i,i,i
O=C(O)CN1C(=O)SC(Nc2ccccc2)C1=O (centres undefined),i,i,i,i,nt,nt
O=C(CSc1nc2ccccc2c(=O)n1NC(=O)c1ccccc1)c1ccc(Br)cc1,i,i,i,i,nt,nt
Cc1ccc(C2(O)CC3CCC(C2)N3c2cc(C)nc(N)n2)cc1 (centres undefined),i,i,i,i,nt,nt
CCN(CC)c1ccc2cc(C(N)=O)c(=Nc3ccccc3)oc2c1,i,i,i,i,nt,nt
CC(=O)NC1C(Oc2cc(C)ccc2C)OC2COC(C)(C)OC2C1O (centres undefined),i,13,i,i,i,i
Cc1ccc(NC(=O)c2cccc(I)c2)cc1[N+](=O)[O-],i,4.9,i,i,i,i
Cc1cc(C)cc(N=c2c([N+](=O)[O-])nn(-c3ccc4c(c3)OCCO4)n2O)c1,i,i,i,i,nt,nt
COc1ccc(-c2nc(NCc3ccccc3)c3ncn(C(C)C)c3n2)cc1,i,i,i,i,nt,nt
O=C(CN1Cc2ccccc2OC(c2ccccc2)C1)NCc1cnc2ccccn12 (centres undefined),i,i,i,i,nt,nt
Cc1nc(N2CCCCC2)c2c(C)c(C(=O)N3CCN(c4ccccc4)CC3)sc2n1,i,5.3,i,i,i,i
COc1cccc(N2C(=O)C(O)=C(C(C)=O)C2c2ccc(Br)cc2)c1 (centres undefined),i,i,i,i,nt,nt
